# Reference: the supplement of paper PMC9135407
# Several values for one entry are separate records, joined by “and”; a condition that tells them apart may be missing. Equal entries are not always repeated. Structures can show the parent of a compound that is named as a salt. Among all 5,800 compounds or so, about 620 (11%) showed activity. For the sample, actives were picked, then their nearest neighbours and some compounds at random. Values without a mark were called inactive.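 The calls were made as follows: active = score above a cut-off or among the top three wells of a plate; in these data no inactive exceeds 0.85.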
# Test system: primary human hepatic stellate cells (donor 1)
# Test: scaled lipid accumulation score (0 = DMSO-like, 1 = nortriptyline-like); higher = stronger HSC inactivation (lipid re-accumulation), active = hit call of the paper
# Settings: 48 h
# [1] = library stock concentration: 80 uM
# [2] = library stock concentration: 400 uM
# [3] = library stock concentration: 2 mM
# [4] = library stock concentration: 10 mM
# [5] = library stock concentration: 3.33 mM
# [6] = library stock concentration: 1 mM
smiles,measurement,setting,value
CCN1CCN(c2ccc(Nc3cc(N(C)C(=O)Nc4c(Cl)c(OC)cc(OC)c4Cl)ncn3)cc2)CC1,scaled lipid accumulation score,[1],≤ -0.009
same,scaled lipid accumulation score,[2],≤ -0.009
same,scaled lipid accumulation score,[3],0.01
same,scaled lipid accumulation score,[4],0.291
CCC[C@H](Nc1nc(-c2ccc(NC(=O)NCC)c(OC)c2)ncc1C)c1cccnc1 [CYT997 (Lexibulin)],scaled lipid accumulation score,[5],0.682
same,scaled lipid accumulation score,[4],0.758
COc1ccc(-c2cc3nccn3c(Nc3ncccc3C(N)=O)n2)cc1OC,scaled lipid accumulation score,[1],0.088
same,scaled lipid accumulation score,[2],≤ -0.009
same,scaled lipid accumulation score,[3],0.133
same,scaled lipid accumulation score,[4],0.349
C[N+](C)(C)CCO.[Cl-] [Choline chloride],scaled lipid accumulation score,[4],≤ -0.027
same,scaled lipid accumulation score,library stock concentration: 14.3 mM,≤ 0
C[N+](C)(C)CCO.[Cl-] [Choline Chloride],scaled lipid accumulation score,[5],≤ 0
same,scaled lipid accumulation score,[4],0.043
N#CC(=Cc1ccc2[nH]ccc2c1)C(N)=C(C#N)C#N,scaled lipid accumulation score,library stock concentration: 19.3 mM,0.606
COc1ccc(C2=N[C@@H](c3ccc(Cl)cc3)[C@@H](c3ccc(Cl)cc3)N2C(=O)N2CCNC(=O)C2)c(OC(C)C)c1 [Nutlin-3],scaled lipid accumulation score,[5],0.168
same,scaled lipid accumulation score,[4],0.829
COc1ccc(C2=N[C@@H](c3ccc(Cl)cc3)[C@@H](c3ccc(Cl)cc3)N2C(=O)N2CCNC(=O)C2)c(OC(C)C)c1,scaled lipid accumulation score,[6],≤ 0
COc1ccc(C2=NC(c3ccc(Cl)cc3)C(c3ccc(Cl)cc3)N2C(=O)N2CCNC(=O)C2)c(OC(C)C)c1 (stereo not given) [Nutlin-3a],scaled lipid accumulation score,[5],0.207
COc1ccc(C2=NC(c3ccc(Cl)cc3)C(c3ccc(Cl)cc3)N2C(=O)N2CCNC(=O)C2)c(OC(C)C)c1 (stereo not given) [Nutlin-3b],scaled lipid accumulation score,[5],≤ -0.009
same,scaled lipid accumulation score,[4],≤ 0
COc1ccc(C2=N[C@@H](c3ccc(Cl)cc3)[C@H](c3ccc(Cl)cc3)N2C(=O)N2CCNC(=O)C2)c(OC(C)C)c1 [Nutlin-3a],scaled lipid accumulation score,[4],0.954 (active)
CCCCCCCCCCCCCCCCCCOCC(O)COP(=O)([O-])OCC[N+](C)(C)C (stereo not given),scaled lipid accumulation score,[6],≤ 0
CCCCCCCCCCCCCCCCCC(=O)OCC [Stearic Acid ethyl ester],scaled lipid accumulation score,[6],≤ 0
O=C1C(Cl)=C(NCCN2CCOCC2)C(=O)c2ncccc21,scaled lipid accumulation score,[4],1.04 (active)
O=C(NCCN1CCOCC1)c1ccc(Cl)cc1 [Moclobemide],scaled lipid accumulation score,,0.059
same,scaled lipid accumulation score,[4],0.047
O=C(NCCN1CCOCC1)c1ccc(Cl)cc1,scaled lipid accumulation score,[5],≤ 0
same,scaled lipid accumulation score,[4],≤ 0
O=C(NCCN1CCOCC1)c1ccc(Cl)cc1 [4-Chloro-N-(2-morpholin-4-yl-ethyl)-benzamide],scaled lipid accumulation score,[4],≤ 0
c1ccc2c(c1)CCCc1cc(NCCN3CCOCC3)nnc1-2,scaled lipid accumulation score,,0.038
CN1Cc2sccc2C(c2ccc(O)c(O)c2)C1 (stereo not given),scaled lipid accumulation score,[4],0.005
CC(=O)N[C@@H](CSC/C=C(\C)CC/C=C(\C)CCC=C(C)C)C(=O)O [N-acetyl-S-farnesyl-L-Cysteine],scaled lipid accumulation score,[6],≤ 0
CC(=O)N[C@@H](CSC/C=C(\C)CC/C=C(\C)CCC=C(C)C)C(=O)O [Acetyl (N)-s-farnesyl-l-cysteine],scaled lipid accumulation score,library stock concentration: 13.6 mM,≤ -0.021
CS(=O)(=O)Nc1c(O)ccc2c1CCCC2C1=NCCN1 (stereo not given),scaled lipid accumulation score,[4],0.027
COc1cc(C=C(C#N)C(N)=O)cc(CSc2nc3ccccc3s2)c1O [Tyrphostin AG-825],scaled lipid accumulation score,library stock concentration: 12.6 mM,0.042
Cc1cnc(Nc2ccc(OCCN3CCCC3)cc2)nc1Nc1cccc(S(=O)(=O)NC(C)(C)C)c1,scaled lipid accumulation score,[1],0.07
same,scaled lipid accumulation score,[2],0.23
same,scaled lipid accumulation score,[3],0.765
same,scaled lipid accumulation score,[5],0.703
same,scaled lipid accumulation score,[4],0.345 and 0.579
c1ccc(-c2cnc(Nc3ccc(OCCN4CCCC4)cc3)s2)cc1 [Flt-3 Inhibitor III],scaled lipid accumulation score,[5],1.17 (active)
c1cc(-c2cnn3cc(-c4ccc(OCCN5CCCCC5)cc4)cnc23)ccn1 [Dorsomorphin],scaled lipid accumulation score,[1],≤ 0
same,scaled lipid accumulation score,[2],≤ 0
same,scaled lipid accumulation score,[3],0.557
same,scaled lipid accumulation score,[4],0.469
"c1cc(-c2cnn3cc(-c4ccc(OCCN5CCCCC5)cc4)cnc23)ccn1 [AMPK Inhibitor, Compound C]",scaled lipid accumulation score,[5],≤ 0
CCCCC[C@H](O)C/C=C1/C(=O)C[C@H](O)[C@@H]1C/C=C\CCCC(=O)O [.DELTA.12-Prostaglandin D2],scaled lipid accumulation score,[6],≤ 0
CCCCC/C=C\C/C=C\CC/C=C\CCCC(=O)O [Pinolenic Acid],scaled lipid accumulation score,[6],0.009
NC(=O)N1C(=O)/C(=C(\O)c2cccs2)c2cc(Cl)ccc21 [Tenidap],scaled lipid accumulation score,[4],≤ -0.001
O=C(O)c1cc(O)c2ccc(Cl)cc2n1 [7-Chlorokynurenic acid],scaled lipid accumulation score,[4],0.023
Cc1cnc(-c2ccccc2C(C)C)nc1NCc1ccc(-n2ccnn2)cc1,scaled lipid accumulation score,[5],≤ -0.009
same,scaled lipid accumulation score,[4],≤ 0
Nc1cc(N2CCCCC2)nc(N)[n+]1OS(=O)(=O)[O-] [Minoxidil sulfate],scaled lipid accumulation score,library stock concentration: 17.3 mM,≤ -0.021
C=CCCCCCCCCC(=O)O [Undecylenic acid],scaled lipid accumulation score,library stock concentration: 10.9 mM,≤ 0
O=c1[nH]ccc2c(S(=O)(=O)N3CCCNCC3)cccc12 [HA 1100 hydrochloride],scaled lipid accumulation score,[4],≤ -0.001
CC1CN(S(=O)(=O)c2cccc3cnccc23)CCN1 (stereo not given),scaled lipid accumulation score,[4],0.164
"O=S(=O)(c1cccc2c(I)cccc12)N1CCCNCC1 [ML-7, Hydrochloride]",scaled lipid accumulation score,[5],0.25
O=S(=O)(c1cccc2c(I)cccc12)N1CCCNCC1 [listing 1 of 2 here],scaled lipid accumulation score,[1],≤ -0.001
same,scaled lipid accumulation score,[2],≤ -0.001
same,scaled lipid accumulation score,[3],0.204
O=S(=O)(c1cccc2c(Cl)cccc12)N1CCCNCC1 [listing 1 of 2 here],scaled lipid accumulation score,library stock concentration: 15.4 mM,0.912 (active)
O=S(=O)(c1cccc2cnccc12)N1CCCNCC1 [Fasudil],scaled lipid accumulation score,library stock concentration: 6.9 mM,≤ -0.006
O=S(=O)(c1cccc2cnccc12)N1CCNCC1,scaled lipid accumulation score,[4],0.248
NCCNS(=O)(=O)c1cccc2c(Cl)cccc12 [A3 hydrochloride],scaled lipid accumulation score,[4],≤ 0
O=S(=O)(c1cccc2c(Cl)cccc12)N1CCCNCC1 [listing 2 of 2 here],scaled lipid accumulation score,[4],1.02 (active)
O=S(=O)(c1cccc2cnccc12)N1CCCNCC1 [Fasudil hydrochloride],scaled lipid accumulation score,[4],0.07
O=S(=O)(c1cccc2cnccc12)N1CCCNCC1,scaled lipid accumulation score,[4],0.257
O=S(=O)(c1cccc2cnccc12)N1CCCNCC1 [Fasudil (HA-1077) HCl],scaled lipid accumulation score,[5],≤ 0
same,scaled lipid accumulation score,[4],0.14
O=S(=O)(c1cccc2c(I)cccc12)N1CCCNCC1 [listing 2 of 2 here],scaled lipid accumulation score,[4],0.931 (active)
COCCOc1cc2nc[nH]c(=O)c2cc1OCCOC,scaled lipid accumulation score,[4],0.018
CCCCC[C@H](O)/C=C/[C@H]1C=CC(=O)[C@@H]1CCCCCCC(=O)O [Prostaglandin A1],scaled lipid accumulation score,[6],0.022 and 0.047
Nc1nc2c([nH]c(=O)n2[C@H]2C[C@H](O)[C@@H](CO)O2)c(=O)[nH]1 [8-hydroxy-2'-deoxy Guanosine],scaled lipid accumulation score,[6],≤ 0
C[C@@H]1CC(=O)NN=C1c1ccc(NN=C(C#N)C#N)cc1 [Levosimendan],scaled lipid accumulation score,[5],≤ 0
same,scaled lipid accumulation score,[4],≤ 0
C[C@@H]1CC(=O)NN=C1c1ccc(NN=C(C#N)C#N)cc1,scaled lipid accumulation score,[4],0.073
Cc1ccccc1/C=C/C1=NCCN1 [Metrazoline oxalate],scaled lipid accumulation score,[4],0.381
"CCCCCC(=O)/C=C/C=C\CCCCCCCC(=O)O [13-Keto-octadeca-9Z,11E-dienoic acid]",scaled lipid accumulation score,library stock concentration: 100 uM,0.012
"O=Cc1c2[nH]c3ccccc3c2cc2[nH]c3ccccc3c12 [6-Formylindolo [3,2-B] carbazole]",scaled lipid accumulation score,[6],≤ -0.02
NC(C(=O)O)c1ccc(C(=O)O)c(C(=O)O)c1 (stereo not given),scaled lipid accumulation score,[4],≤ -0.006
CN(C)c1cc2c(Nc3ccc4c(cnn4Cc4ccccc4)c3)ncnc2cn1,scaled lipid accumulation score,[4],0.524
Cc1c(NC(=O)OC[C@@H]2COCCN2)cn2ncnc(Nc3ccc4c(cnn4Cc4cccc(F)c4)c3)c12.Cl,scaled lipid accumulation score,[5],1.15 (active)
same,scaled lipid accumulation score,[4],1.2 (active)
Cc1nc2ccc(NC(=O)Nc3ccnc4cccnc34)cc2o1,scaled lipid accumulation score,[4],≤ -0.006
CC(=O)[C@]1(O)Cc2c(O)c3c(c(O)c2[C@@H](O[C@H]2C[C@H](N)[C@H](O)[C@H](C)O2)C1)C(=O)c1ccccc1C3=O [Idarubicin HCl],scaled lipid accumulation score,[5],0.288
same,scaled lipid accumulation score,[4],0.179
CC(=O)[C@]1(O)Cc2c(O)c3c(c(O)c2[C@@H](O[C@H]2C[C@H](N)[C@H](O)[C@H](C)O2)C1)C(=O)c1ccccc1C3=O [Idarubicin],scaled lipid accumulation score,library stock concentration: 4 mM,0.387
same,scaled lipid accumulation score,[4],≤ -0.07
CC(=O)[C@]1(O)Cc2c(O)c3c(c(O)c2[C@@H](O[C@H]2C[C@H](N)[C@H](O)[C@H](C)O2)C1)C(=O)c1ccccc1C3=O,scaled lipid accumulation score,[4],0.372
CCCCN1CCC(CCC(=O)c2cc(Cl)c(N)cc2OC)CC1,scaled lipid accumulation score,[4],0.511
COc1cc(COc2cc(N)c(Cl)cc2C(=O)CCC2CCN(CCNS(C)(=O)=O)CC2)cc(OC)c1.Cl,scaled lipid accumulation score,[4],1.06 (active)
COc1cc(N)c(Cl)cc1C(=O)CCC1CCN(CCNS(C)(=O)=O)CC1,scaled lipid accumulation score,[4],≤ 0
CC(C)(Cc1ccc2ccccc2c1)NC[C@@H](O)COc1cccc(Cl)c1C#N,scaled lipid accumulation score,[5],0.524
same,scaled lipid accumulation score,[4],0.023
CC(C)Oc1ccc(Cc2ccc(NC3=NCCN3)cc2)cc1,scaled lipid accumulation score,[6],0.221
CN(C)CC=CC(=O)Nc1cc2c(Nc3ccc(F)c(Cl)c3)ncnc2cc1O[C@H]1CCOC1 [Afatinib (BIBW2992)],scaled lipid accumulation score,[5],1.12 (active)
"CN(C)C/C=C/C(=O)Nc1cc2c(Nc3ccc(F)c(Cl)c3)ncnc2cc1O[C@H]1CCOC1 [Afatinib  (TOVOK,  BIBW-2992) (0.4 mM)]",scaled lipid accumulation score,[2],0.318
CN(C)C/C=C/C(=O)Nc1cc2c(Nc3ccc(F)c(Cl)c3)ncnc2cc1O[C@H]1CCOC1,scaled lipid accumulation score,[1],0.425
same,scaled lipid accumulation score,[2],0.614
same,scaled lipid accumulation score,[4],0.544
CN(C)CC=CC(=O)Nc1cc2c(Nc3ccc(F)c(Cl)c3)ncnc2cc1OC1CCOC1 (stereo not given),scaled lipid accumulation score,[3],0.855 (active)
"CN(C)C/C=C/C(=O)Nc1cc2c(Nc3ccc(F)c(Cl)c3)ncnc2cc1O[C@H]1CCOC1 [Afatinib  (TOVOK,  BIBW-2992) (10 mM)]",scaled lipid accumulation score,[4],0.256
"CN(C)C/C=C/C(=O)Nc1cc2c(Nc3ccc(F)c(Cl)c3)ncnc2cc1O[C@H]1CCOC1 [Afatinib  (TOVOK,  BIBW-2992) (2 mM)]",scaled lipid accumulation score,[3],1.29 (active)
CN(C)C/C=C/C(=O)Nc1cc2c(Nc3ccc(F)c(Cl)c3)ncnc2cc1O[C@H]1CCOC1 [Afatinib (BIBW2992)],scaled lipid accumulation score,[4],0.323
